USP10 block – inhibitors of human USP10 deubiquitinase. purified USP10, Ub-rhodamine fluorescence, 60 min. AID 1645856, 2021. inhibition, % at 20 µM. actives 1.1% (n = 47,000)
USP7 block – inhibitors of human USP7 deubiquitinase. Ubiquitin carboxyl-terminal hydrolase 7 (Homo sapiens), Q93009. purified USP7, Ub-rhodamine cleavage fluorescence. inhibition, % at 20 µM. actives 0.3% (n = 47,000). AID 1645854, 2021
UCHL1 inh – inhibitors of human UCHL1 deubiquitinase | purified UCHL1, Ub-rhodamine cleavage fluorescence | inhibition, % at 20 µM | actives 0.2% (n = 47,000) | AID 1645859, 2021
* = called active by the depositor. Rows were chosen to be rich in hits. Some 1.2% of all compounds tested hit in one or more screens of this group. No stated cut-off is given here; in the data, active means inhibition above about 30%; inactive means the rest.

For CC(Nc1ncnc2c1sc1nc(N3CCOCC3)c3c(c12)CCC3)c1ccccc1 (stereo unspecified) the results were USP10 block -1, USP7 block 1 and UCHL1 inh 1.
For O=c1cc(-c2ccc(O)c(O)c2)oc2cc(O)cc(O)c12 the results were USP10 block 36*, USP7 block 11 and UCHL1 inh 25.
`COc1ccc(NC(=O)Cc2cc(OC)c(OC)c(OC)c2)cc1S(=O)(=O)Nc1ccc(Br)cc1` gave USP10 block 3, USP7 block 2 and UCHL1 inh 6.
Screening N=C1/C(=C/c2cn(Cc3ccc(F)cc3)c3ccccc23)C(=O)N=C2SC(Cc3ccccc3)=NN12 returned USP10 block 34*, USP7 block 11 and UCHL1 inh -5.
Screening COc1cc(N)c(Cl)cc1C(=O)OCC(=O)Nc1ccc2c(c1)OCCO2 returned USP10 block 0, USP7 block -4 and UCHL1 inh 1.
O=c1[nH]c2ccc(S(=O)(=O)Nc3ccc(O)c4ccccc34)cc2[nH]1 was read as USP10 block 49*, USP7 block -72 and UCHL1 inh 37*.
Screening O=c1c(S(=O)(=O)c2cc(F)cc(F)c2)c[nH]c2cc(Cl)ccc12 returned USP10 block 22, USP7 block 26 and UCHL1 inh 8.
`COc1cc(C)c(NC(=O)c2cc(-c3ccccc3)c(N3CCOCC3)s2)cc1OC` gave USP10 block 9, USP7 block 1 and UCHL1 inh 0.
CCOC(=O)c1ccc(NC(=O)C2CCCN(S(=O)(=O)N3CCCCCC3)C2)cc1 (stereo unspecified) was read as USP10 block 4, USP7 block 4 and UCHL1 inh -2.
For Cc1ccc(-c2cc(=O)n(CC(=O)Nc3ccc(C(C)C)cc3)cn2)cc1 the results were USP10 block 42*, USP7 block 18 and UCHL1 inh -5.
`O=c1[nH]c(=O)n(Cc2ccco2)c2c1CN(Cc1ccccc1)CN2` gave USP10 block -2, USP7 block 0 and UCHL1 inh -1.
Cc1cccc(C)c1NC(=O)Cn1c(=O)n(CCCCC(=O)NCc2ccc3c(c2)OCO3)c(=O)c2ccccc21 was read as USP10 block 54*, USP7 block 17 and UCHL1 inh 4.
COc1ccc(NS(=O)(=O)c2cc(NC(=O)CC(=O)c3ccc([N+](=O)[O-])cc3)ccc2Cl)cc1 was read as USP10 block 58*, USP7 block 7 and UCHL1 inh -1.
For Cc1cccc(NC(=O)CN2C(=O)CC(c3ccccc3)S(=O)(=O)c3ccccc32)c1C (stereo unspecified) the results were USP10 block 4, USP7 block 1 and UCHL1 inh 0.
CCCCCCC(C)/C=C(C)/C=C/C(=O)N[C@H]1CC2(O[C@H]1O)[C@@H]1O[C@@H]1C(=O)[C@@H]1O[C@@H]12 (stereo partly specified) was read as USP10 block -5, USP7 block 13 and UCHL1 inh 4.
`CCC1=C(c2ccc(C)cc2)S(=O)(=O)NC1=NCC(=O)NCc1ccccc1F` gave USP10 block 9, USP7 block 4 and UCHL1 inh 0.
Screening O=C(C[C@@H]1CCN2C[C@@H]1CCCOc1ccccc1CN(C(=O)c1cccnc1)CC2=O)N1CCOCC1 returned USP10 block -1, USP7 block -1 and UCHL1 inh 1.
Screening O=C(COC(=O)c1ccc(NS(=O)(=O)c2ccc(F)c(F)c2)cc1)Nc1ccc(OCc2ccccc2)cc1 returned USP10 block 53*, USP7 block 4 and UCHL1 inh 0.
For CN1[C@@H](CCC(=O)N2CCCC2)CNC(=O)[C@@H]2[C@H]1CCN2Cc1ccccc1 the results were USP10 block 2, USP7 block -1 and UCHL1 inh 4.
For CCC(C(=O)Nc1ncc2c(n1)CC(c1ccc(F)cc1)CC2=O)c1ccccc1 (stereo unspecified) the results were USP10 block 8, USP7 block -12 and UCHL1 inh 8.
`COc1cc(O)c2c(O)c3c(cc2c1)CC(C)OC3=O` (stereo unspecified) gave USP10 block 7, USP7 block -47 and UCHL1 inh 20.
For Cc1nn(C)cc1C(C(=O)NC1CCCCC1)N(C(=O)CN1C(=O)c2ccccc2S1(=O)=O)c1ccc2c(c1)OCO2 (stereo unspecified) the results were USP10 block 40*, USP7 block 19 and UCHL1 inh 12.
O=C(O)c1cc(NC(=O)C(Sc2cccc(NC(=O)c3ccccc3F)c2)c2ccccc2)ccc1O (stereo unspecified) was read as USP10 block -17, USP7 block -18 and UCHL1 inh -24.
CCOc1ccc2c(c1)c(=O)c(C(=O)c1ccccc1)cn2CC(=O)Nc1ccc(Cl)cc1 was read as USP10 block 47*, USP7 block 30 and UCHL1 inh 6.
Screening O=C(c1ccccc1)c1c(-c2ccccc2)oc2ccc(NS(=O)(=O)c3ccc(Cl)cc3)cc12 returned USP10 block 33*, USP7 block 16 and UCHL1 inh 10.
`COC(=O)c1ccc2c(=O)n(CCCCCC(=O)NCCc3ccccc3Cl)c(=O)[nH]c2c1` gave USP10 block 53*, USP7 block 15 and UCHL1 inh 0.
For O=C(COc1ccc(Cl)cc1)Nc1ccc(S(=O)(=O)Nc2ccccc2)cc1 the results were USP10 block 26, USP7 block 4 and UCHL1 inh 3.
CCOc1ccccc1NC(=O)Cn1c(=O)n(CCC(=O)NC2CCCC2)c(=O)c2ccccc21 was read as USP10 block 2, USP7 block 3 and UCHL1 inh 1.
For O=C(CSc1c[nH]c2ccccc12)Nc1ccc2c(c1)OCO2 the results were USP10 block 2, USP7 block -4 and UCHL1 inh 2.
CCc1ccc(-n2nnc(C(=O)Nc3ccc(F)cc3)c2C)cc1 was read as USP10 block 2, USP7 block -3 and UCHL1 inh 2.
Screening COc1ccc(NC(=O)C2c3ccccc3C(=O)N(C3CCCC3)C2c2cccs2)c(OC)c1 (stereo unspecified) returned USP10 block 12, USP7 block 10 and UCHL1 inh 9.
For Cc1[nH]n2c(=O)cc(Cc3ccccc3)nc2c1-c1ccccc1 the results were USP10 block 6, USP7 block -5 and UCHL1 inh -5.
`COc1ccc(-n2c(=O)c3ccc(C(=O)NCCc4ccccc4)cc3n(CC(=O)NCCC3=CCCCC3)c2=O)cc1` gave USP10 block 55*, USP7 block 17 and UCHL1 inh 1.
`O=C(CCn1c(=O)c2sccc2n(CC(=O)OCc2ccccc2)c1=O)NCc1ccc2c(c1)OCO2` gave USP10 block 36*, USP7 block 16 and UCHL1 inh 5.
`O=C(CSc1n[nH]c2nc3ccccc3n12)Nc1ccc2c(c1)OCO2` gave USP10 block 10, USP7 block 4 and UCHL1 inh 3.

High-throughput results deposited in PubChem BioAssay by Buhrlage Lab, Dana-Farber Cancer Institute and Novartis Institutes for BioMedical Research (Cambridge, Mass).
